# IDE inh = inhibitors of human insulin-degrading enzyme in cells; inhibition, % at 5.59 µM; HEK cells, FAbetaB cleavage, fluorescence polarization; actives 0.41% (n = 320,000); P14735; AID 434962;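 active means percent inhibition above the average of all tested compounds plus 3 SD, set per screening campaign, cut at about 16% in these data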;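 further: IDE supplied by intact live HEK cells; FP after avidin binding of uncleaved biotin substrate so inhibition keeps polarization high; 0% = DMSO wells and 100% = 60 µM reference IDE inhibitor Ii1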
# PKA-R2B activ = activators of human PKA-R2B complex | activation, % at 11.4 µM | PKA-R2B holoenzyme dissociation, Cy5-IP20 fluorescence polarization; R2B truncated from residue 108, S112A mutant; 0% DMSO only, 100% 113 µM cGMP | actives 0.079% (n = 340,000);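 active means activation above a cutoff set at the mean over all compounds plus 3 SD, cut at about 18% in these data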;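 further: higher means more holoenzyme dissociation and a rise in polarization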
# Rin1-Abl PPI inh = human Rin1-Abl interaction inhibition; P00519+Q13671; TR-FRET Rin1/Abl binding, biochemical; inhibition, % at 7.35 µM; actives 0.4% (n = 360,000); AID 588664; in the data active means inhibition above about 5%, passing the limit was not always enough
# PKA-R1A activ = PKA-R1A complex activation. AID 504707. activation, % at 11.4 µM. P00514+P68181. actives 0.083% (n = 340,000). PKA-R1A dissociation, Cy5-IP20 fluorescence polarization; scaled: DMSO 0%, 113 µM cGMP 100%;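 active means percent activation above the mean of all tested compounds plus 3 SD, cut at about 19% in these data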;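 further: higher means more PKAc released from R1A so a rise in polarization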
# eLon inh = inhibits E. coli Lon protease. P0A9M0. actives 0.42% (n = 360,000). inhibition, % at 7.94 µM. AID 602123. purified E. coli Lon protease, fluorescence polarization; in the data active means inhibition above about 13%, passing the limit was not always enough;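 further: 0% = enzyme with probe and DMSO and 100% = no enzyme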
# Target sequence (P0A9M0 whole entry, looked up): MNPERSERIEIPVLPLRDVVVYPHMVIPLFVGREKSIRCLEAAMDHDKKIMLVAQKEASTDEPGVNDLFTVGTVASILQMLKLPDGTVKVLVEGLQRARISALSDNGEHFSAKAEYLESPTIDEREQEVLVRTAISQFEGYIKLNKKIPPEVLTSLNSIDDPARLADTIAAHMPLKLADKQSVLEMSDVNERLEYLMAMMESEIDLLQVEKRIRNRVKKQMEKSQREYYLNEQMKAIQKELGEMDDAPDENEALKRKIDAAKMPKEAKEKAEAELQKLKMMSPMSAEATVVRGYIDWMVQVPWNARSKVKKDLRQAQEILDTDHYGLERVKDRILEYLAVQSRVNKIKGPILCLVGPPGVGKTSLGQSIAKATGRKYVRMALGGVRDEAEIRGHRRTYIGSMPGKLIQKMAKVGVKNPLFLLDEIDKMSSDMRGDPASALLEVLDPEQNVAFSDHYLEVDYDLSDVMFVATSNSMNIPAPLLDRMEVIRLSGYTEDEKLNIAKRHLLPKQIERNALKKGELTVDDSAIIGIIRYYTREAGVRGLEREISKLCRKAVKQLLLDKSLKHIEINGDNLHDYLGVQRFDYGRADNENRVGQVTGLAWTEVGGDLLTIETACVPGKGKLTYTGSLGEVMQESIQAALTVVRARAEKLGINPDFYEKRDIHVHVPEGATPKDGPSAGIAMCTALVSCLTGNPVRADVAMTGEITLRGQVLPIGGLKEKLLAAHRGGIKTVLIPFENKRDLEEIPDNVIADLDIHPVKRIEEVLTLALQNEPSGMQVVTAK
# IDE act = boosts human insulin-degrading enzyme activity in HEK cells. actives 0.073% (n = 340,000). P14735. FAbeta-B cleavage, fluorescence polarization; 0% vehicle, 100% cell-free pure enzyme wells. activation, % at 5.96 µM;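 active means activation above the mean of all tested compounds plus 3 SD, set per screening campaign, cut at about 17% in these data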
# R1A FP artifact = counter-screen for PKA-R1A activators: fluorescence polarization artifacts; shares compounds with PKA-R1A activ; Cy5-IP20 peptide alone, fluorescence polarization artifact counterscreen; activation, % at 11.4 µM; actives 7% (n = 280);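 active means mean activation over triplicate runs exceeds the adjusted cutoff derived for the parent primary screen, cut at about 19% in these data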;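 further: no PKA protein present so any polarization rise reflects compound interference; 0% = tracer peptide mix alone and 100% = mix with added PKA catalytic subunit; higher means stronger polarization artifact and likely false positive in parent screen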
# PKA-R1A act conf = confirmation of PKA-R1A complex activators; actives 9% (n = 280); Cy5-IP20 fluorescence polarization, PKA-R1A holoenzyme dissociation; shares compounds with PKA-R1A activ; activation, % at 11.4 µM;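 active means mean activation over replicate wells exceeds the adjusted hit threshold taken from the earlier primary screen, cut at about 20% in these data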;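 further: 0% = holoenzyme mix with DMSO only and 100% = cGMP-activated control wells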
# Rin1 Abl conf = confirmation of inhibitors of human Rin1-Abl interaction | shares compounds with Rin1-Abl PPI inh | TR-FRET Rin1-Abl binding, purified proteins | inhibition, % at 7.35 µM | actives 49% (n = 1,300) | AID 602124
# GFP quench = counter-screen for Rin1-Abl inhibitors: GFP fluorescence quenchers | AID 602125 | inhibition, % at 6.75 µM | shares compounds with Rin1-Abl PPI inh | inhibitors/quenchers counterscreen | actives 8.5% (n = 1,300);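 further: ABL1-eGFP fusion protein alone without its partner RIN1-SBP; 0% = protein with vehicle and 100% = wells lacking protein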
# GFP quench DR = GFP fluorescence interference dose response. IC50, µM. AID 602182. shares compounds with Rin1-Abl PPI inh. 230 tested, under 10 active. GFP fluorescence interference/quenching counterscreen; call rule not given here;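 further: ABL1-eGFP fusion protein alone without its RIN1 binding partner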
# Active calls of the source: *; . = not tested or not shown. An excerpt weighted towards active compounds, which were near 1.3% of everything screened. Unless noted, no stated cut-off is given here; in the data, active means inhibition above about 6.5%; inactive means the rest.
SMILES,IDE inh,PKA-R2B activ,Rin1-Abl PPI inh,PKA-R1A activ,eLon inh,IDE act,R1A FP artifact,PKA-R1A act conf,others
COc1ccc(S(=O)(=O)Nc2c(C)cccc2C)cc1-n1cnnn1,1,4,1,19*,2,0,7,6,
COc1ccc(S(=O)(=O)NC2CC2)cc1-n1cnnn1,3,.,0,.,-5,.,.,.,
CCCCN1C(=O)N(C)C2NC(=O)NC21 (stereo unspecified),8,0,66*,16,-2,2,.,.,Rin1 Abl conf=76*;GFP quench=1;GFP quench DR=>67
Cc1nn(-c2ccccc2)c(Cl)c1/C=N/Nc1nc2ccccc2n1C,-2,-5,-7,6,1,2,.,.,
CCOc1ccc(C2CC(=O)NC3=C2C(=O)CCC3)cc1Cl (stereo unspecified),2,-4,-4,0,5,0,.,.,
O=C(Nc1ccccc1)c1ccc(F)c(S(=O)(=O)N2CCOCC2)c1,3,5,2,-7,2,2,.,.,
CCCc1nc(-c2ccccc2)c(-c2ccc(OC)c(OC)c2)c(=O)[nH]1,-6,10,-1,-8,-4,6,.,.,
COC/C=C/C1=CC2=CC(=O)C(C)(OC(=O)c3cnc4ccccc4n3)C(=O)C2=CN1CCCOC(C)C (stereo unspecified),-2,4,3,-1,13,3,.,.,
CC(C)(C)S(=O)(=O)c1cnc(-c2ccccn2)nc1N,3,-3,-4,20*,-9,4,5,1,
CC1CCCN(CCC(=O)c2ccc(Br)cc2)C1 (stereo unspecified),7,-3,2,19*,-2,5,3,-1,
Cc1ccc2cc3c(N)c(C(=O)N4CCOCC4)sc3nc2c1,1,3,-1,19*,1,-3,5,1,
COc1ccc(C)cc1NC(=O)c1ccc(OCc2c(C)noc2C)cc1,-1,2,1,-1,5,4,.,.,
CCCn1c(=S)[nH]c2cc(C(=O)NCc3ccccc3OC)ccc2c1=O,.,-10,0,1,7,.,.,.,
O=C(O)c1cccc(Cn2c(Cl)c(/C=N/NC(=O)c3ccccc3O)sc2=O)c1,8,0,5.2*,1,-8,1,.,.,Rin1 Abl conf=-4;GFP quench=3
COc1ccc(-c2nc(CSCC(=O)N3CCN(C)CC3)c(C)o2)cc1OC,4,-3,3,0,-3,0,.,.,
Cc1ccc(N(C)S(=O)(=O)c2cccc(C(=O)Nc3ccc(C)cn3)c2)cc1,0,-2,3,-4,5,7,.,.,
COc1ccc(S(=O)(=O)N2CCCCCC2)cc1C(=O)Nc1ccc(C(=O)N(C)C)cc1,.,-13,38*,10,-1,4,.,.,Rin1 Abl conf=43*;GFP quench=1;GFP quench DR=>68
Cn1c(=O)n(C)c2cc3[nH]cnc3cc21,-1,-3,3,-11,-1,1,.,.,
O=Cc1ccc(N2CCCC2)o1,-5,0,1,2,-2,5,.,.,
CCn1c(CC(=O)Nc2ccccc2F)nnc1SCC(=O)Nc1nnc(C)s1,-5,7,0,0,2,1,.,.,
OCCN(CCO)c1ncnc2c1sc1nc(N3CCOCC3)c3c(c12)CCCC3,7,-2,11*,-9,-4,3,.,.,Rin1 Abl conf=8.3*;GFP quench=-1
Fc1ccccc1N1CCN(C2CCN(Cc3c[nH]c4ccccc34)CC2)CC1,1,-1,-3,19*,-2,1,4,3,
N#CC(=C1Nc2ccccc2N1)S(=O)(=O)c1ccccc1,3,-1,9.5*,3,-3,1,.,.,Rin1 Abl conf=-3;GFP quench=1
Cc1ccc(C)c(NC(=O)CCN2CCCCC2)c1,-1,-4,1,4,2,4,.,.,
C#CCOCCOCCOCCNc1nc(N2CCOCC2)nc(N2CCN(C(=O)CCCCCCCCCCNC(=O)[C@H](CO)n3cc(CCCCCN)nn3)CC2)n1,-4,0,9.9*,-3,13,5,.,.,Rin1 Abl conf=9.8*;GFP quench=-1
SMILES,IDE inh,PKA-R2B activ,Rin1-Abl PPI inh,PKA-R1A activ,eLon inh,IDE act,R1A FP artifact,PKA-R1A act conf,others
CCOC(=O)c1nn(-c2cccc(Cl)c2)c(C)c1C(C)=O,-1,5,0,-7,3,-3,.,.,
COc1ccc(NC(=O)c2ccccc2)cc1NS(=O)(=O)c1ccc(F)cc1,7,-6,0,-4,-6,4,.,.,
O=C1CC(c2ccccc2)c2ccccc21 (stereo unspecified),7,1,-3,2,-6,2,.,.,
Cc1cc(NC(=O)c2ccc(Br)o2)ccc1NC(=O)c1ccco1,3,-1,2,19*,-2,1,2,4,
Cc1cc(=O)oc2cc(OC(C)C(=O)N3CCOCC3)c(Cl)cc12 (stereo unspecified),.,-7,4,10,-1,.,.,.,
COc1ccc(CNC(=O)CNC(=O)c2c(C)nn(C)c2Cl)cc1,3,0,0,19*,0,1,5,3,
COc1cccc(CNCc2cc(OC)cc(OC)c2)c1,2,6,-1,21*,5,5,5,4,
Cc1ccc(N=Nc2c(=O)[nH]n3c(C)cc(C)nc23)cc1,0,3,-6,23*,-7,0,6,6,
Cc1ccc(Cl)cc1NC(=O)c1cc(NC(=O)CCCC(=O)O)ccc1N1CCCCC1,-1,-1,1,-4,-4,3,.,.,
N#C/C(=C/c1ccco1)C(N)=S,3,-3,-1,19*,-10,-3,2,3,
CCCCOc1ccc(C(=O)N/C(=C\c2cccc([N+](=O)[O-])c2)C(=O)OCc2ccco2)cc1,-2,-4,-2,-6,-9,4,.,.,
O=C(N/N=C/c1ccccc1)c1ccc(CN2C(=O)c3cccc4cccc2c34)cc1,7,-3,-4,-12,3,-7,.,.,
CCOC(=O)N/N=C/c1ccc(N(CC)CC)cc1O,-2,-14,-3,23*,-7,2,4,4,
Cc1ccc(NC(=O)N(Cc2cccs2)Cc2cc3cc4c(cc3[nH]c2=O)OCO4)cc1,4,.,.,.,.,.,.,.,
